{
  "source": "PubChem BioAssay (EPA / NIEHS)",
  "key": {"[1]": {"molecular_target": "human Phosphodiesterase 5 (PDE5), PDE5A (gene 8654) (UniProt O76074)", "test": "NVS_ENZ_hPDE5: NovaScreen (NVS) Enzymatic Assay for human Phosphodiesterase 5 (PDE5) (AID 2283194)", "how_it_was_run": "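Recombinant human PDE5 with specific substrate, read 1 h after dosing by fluorescence with electrophoretic mobility-shift separation of substrate and product. Initial single-concentration duplicate screen at 25 uM, actives followed in concentration series; loss of activity versus DMSO.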"}, "[2]": {"molecular_target": "human Protein Phosphatase, Mg2+/Mn2+ Dependent 1A (PPM1A), PPM1A (gene 5494) (UniProt P35813)", "sequence (P35813 whole entry, looked up)": "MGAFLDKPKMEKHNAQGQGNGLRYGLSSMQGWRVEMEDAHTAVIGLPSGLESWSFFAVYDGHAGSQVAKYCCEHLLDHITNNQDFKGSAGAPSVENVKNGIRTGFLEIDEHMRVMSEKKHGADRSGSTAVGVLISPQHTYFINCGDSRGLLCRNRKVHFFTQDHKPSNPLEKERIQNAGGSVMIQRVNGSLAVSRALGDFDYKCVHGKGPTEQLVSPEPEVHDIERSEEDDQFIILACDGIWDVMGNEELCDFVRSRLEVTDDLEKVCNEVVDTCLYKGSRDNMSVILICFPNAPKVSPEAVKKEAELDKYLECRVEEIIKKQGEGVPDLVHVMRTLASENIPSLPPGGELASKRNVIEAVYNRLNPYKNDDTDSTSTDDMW", "test": "NVS_ENZ_hPPM1A: NovaScreen (NVS) Enzymatic Assay for human Protein Phosphatase, Mg2+/Mn2+ Dependent 1A (PPM1A) (AID 2283198)", "how_it_was_run": "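Cell-free recombinant PPM1A phosphatase assay with fluorescent substrate, read 1 h after dosing by electrophoretic mobility shift. Chemicals screened in duplicate at 25 uM, then in concentration-response up to 50 uM; loss of activity versus DMSO.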"}, "[3]": {"molecular_target": "human Matrix Metalloproteinase-9 (MMP9), MMP9 (gene 4318) (UniProt P14780)", "sequence (P14780 whole entry, looked up)": "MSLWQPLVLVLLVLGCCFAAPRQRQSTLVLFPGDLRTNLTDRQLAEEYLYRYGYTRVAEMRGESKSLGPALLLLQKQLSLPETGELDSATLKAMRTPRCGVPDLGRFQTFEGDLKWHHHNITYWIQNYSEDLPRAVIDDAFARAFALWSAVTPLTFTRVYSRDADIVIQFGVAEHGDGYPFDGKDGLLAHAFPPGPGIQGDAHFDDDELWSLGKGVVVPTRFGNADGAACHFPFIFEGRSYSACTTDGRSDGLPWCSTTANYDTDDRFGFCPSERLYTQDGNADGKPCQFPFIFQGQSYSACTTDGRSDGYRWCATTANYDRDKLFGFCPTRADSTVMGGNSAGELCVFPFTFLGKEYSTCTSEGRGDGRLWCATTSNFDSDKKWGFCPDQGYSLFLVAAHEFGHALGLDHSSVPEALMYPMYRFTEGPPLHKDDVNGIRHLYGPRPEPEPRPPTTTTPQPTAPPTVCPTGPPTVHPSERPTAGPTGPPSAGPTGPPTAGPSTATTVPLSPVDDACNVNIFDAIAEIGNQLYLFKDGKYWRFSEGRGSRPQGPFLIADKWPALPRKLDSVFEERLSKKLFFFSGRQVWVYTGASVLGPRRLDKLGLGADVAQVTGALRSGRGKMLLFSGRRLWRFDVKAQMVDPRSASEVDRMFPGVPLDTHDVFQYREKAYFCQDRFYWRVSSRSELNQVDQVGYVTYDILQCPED", "test": "NVS_ENZ_hMMP9: NovaScreen (NVS) Enzymatic Assay for human Matrix Metalloproteinase-9 (MMP9) (AID 2283190);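 note: active means inhibition seen as loss of fluorescence signal versus DMSO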", "how_it_was_run": "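Cell-free fluorescence-intensity enzyme activity assay using extracted protein, read 1 h after dosing. Loss of signal versus DMSO baseline indicates inhibition; primary screen in duplicate at 25 uM, actives followed up in concentration series.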"}, "[4]": {"molecular_target": "Serine/threonine-protein phosphatase PP1-alpha catalytic subunit (Homo sapiens) (UniProt P62136)", "sequence (P62136 whole entry, looked up)": "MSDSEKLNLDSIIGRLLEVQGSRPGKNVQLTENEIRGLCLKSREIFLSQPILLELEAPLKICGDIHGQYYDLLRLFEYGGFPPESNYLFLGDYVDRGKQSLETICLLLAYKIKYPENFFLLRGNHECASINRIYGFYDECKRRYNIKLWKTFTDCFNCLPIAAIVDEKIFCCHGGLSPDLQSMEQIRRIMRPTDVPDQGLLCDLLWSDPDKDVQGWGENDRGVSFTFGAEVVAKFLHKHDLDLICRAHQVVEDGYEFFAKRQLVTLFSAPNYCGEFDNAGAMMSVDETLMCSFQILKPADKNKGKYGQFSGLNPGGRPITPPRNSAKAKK", "test": "NVS_ENZ_hPPP1CA: NovaScreen (NVS) Enzymatic Assay for human Protein Phosphatase 1 Aatalytic subunit Alpha (PPP1CA) (AID 2283200)", "how_it_was_run": "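Recombinant enzyme activity read by fluorescence with electrophoretic mobility shift separating substrate from product, 1.33 h after dosing; loss of signal vs DMSO baseline. Primary screen in duplicate at 25 uM; actives retested in concentration-response up to 50 uM.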"}, "[5]": {"molecular_target": "human Protein Tyrosine Phosphatase Non-receptor Type 9 (PTPN9), PTPN9 (gene 5780) (UniProt P43378)", "sequence (P43378 whole entry, looked up)": "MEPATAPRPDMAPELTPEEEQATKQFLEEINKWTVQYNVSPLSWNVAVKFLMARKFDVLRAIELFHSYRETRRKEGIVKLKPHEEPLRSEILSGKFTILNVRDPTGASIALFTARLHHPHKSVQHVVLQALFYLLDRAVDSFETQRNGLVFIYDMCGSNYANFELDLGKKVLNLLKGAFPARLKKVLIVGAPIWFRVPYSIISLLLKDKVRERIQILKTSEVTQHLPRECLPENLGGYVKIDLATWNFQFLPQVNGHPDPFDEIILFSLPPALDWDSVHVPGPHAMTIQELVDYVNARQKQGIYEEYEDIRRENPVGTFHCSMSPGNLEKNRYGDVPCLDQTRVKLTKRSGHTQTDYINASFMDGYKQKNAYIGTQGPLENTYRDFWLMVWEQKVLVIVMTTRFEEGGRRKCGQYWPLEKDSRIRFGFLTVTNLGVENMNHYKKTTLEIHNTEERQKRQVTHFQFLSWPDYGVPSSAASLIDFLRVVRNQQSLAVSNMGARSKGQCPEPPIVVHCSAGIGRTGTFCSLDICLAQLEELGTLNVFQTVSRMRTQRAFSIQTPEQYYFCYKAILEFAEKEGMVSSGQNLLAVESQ", "test": "NVS_ENZ_hPTPN9: NovaScreen (NVS) Enzymatic Assay for human Protein Tyrosine Phosphatase Non-receptor Type 9 (PTPN9) (AID 2283209)", "how_it_was_run": "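Sf9-expressed enzyme in a cell-free assay, fluorescence read 1.33 h after dosing with mobility-shift separation of substrate and product. Tested at 25 uM in duplicate, then up to 50 uM; signal loss versus DMSO.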"}, "[6]": {"molecular_target": "human Phosphodiesterase 4A1 (PDE4A1), PDE4A (gene 5141) (UniProt P27815)", "sequence (P27815 whole entry, looked up)": "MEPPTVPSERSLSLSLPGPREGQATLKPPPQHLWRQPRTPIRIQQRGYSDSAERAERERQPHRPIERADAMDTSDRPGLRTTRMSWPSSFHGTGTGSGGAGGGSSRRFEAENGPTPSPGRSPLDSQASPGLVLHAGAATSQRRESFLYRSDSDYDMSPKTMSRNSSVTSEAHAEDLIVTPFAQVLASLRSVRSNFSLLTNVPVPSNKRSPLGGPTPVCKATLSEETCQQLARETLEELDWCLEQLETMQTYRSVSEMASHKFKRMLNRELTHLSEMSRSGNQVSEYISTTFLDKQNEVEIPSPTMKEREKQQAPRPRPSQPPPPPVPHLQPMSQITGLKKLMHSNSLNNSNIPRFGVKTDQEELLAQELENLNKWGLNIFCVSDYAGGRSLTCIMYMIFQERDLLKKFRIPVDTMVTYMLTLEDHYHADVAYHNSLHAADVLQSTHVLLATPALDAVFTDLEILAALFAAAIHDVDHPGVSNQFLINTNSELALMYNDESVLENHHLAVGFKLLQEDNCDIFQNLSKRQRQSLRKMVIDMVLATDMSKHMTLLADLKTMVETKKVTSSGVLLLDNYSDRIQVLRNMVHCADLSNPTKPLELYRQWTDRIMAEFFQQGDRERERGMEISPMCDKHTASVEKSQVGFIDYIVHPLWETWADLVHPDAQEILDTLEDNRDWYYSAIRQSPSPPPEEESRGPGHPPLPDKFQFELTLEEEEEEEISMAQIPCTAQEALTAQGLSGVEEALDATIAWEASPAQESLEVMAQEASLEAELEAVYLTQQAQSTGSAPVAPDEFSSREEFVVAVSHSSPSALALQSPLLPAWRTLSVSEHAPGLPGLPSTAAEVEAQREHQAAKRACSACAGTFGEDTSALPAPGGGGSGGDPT", "test": "NVS_ENZ_hPDE4A1: NovaScreen (NVS) Enzymatic Assay for human Phosphodiesterase 4A1 (PDE4A1) (AID 2283191)", "how_it_was_run": "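Cell-free recombinant human PDE4A1 with fluorescent substrate; product separated by electrophoretic mobility shift, 1 h. Screened at 25 uM, then up to 50 uM in concentration-response; loss of signal fitted against DMSO.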"}, "[7]": {"molecular_target": "human Phosphodiesterase 10 (PDE10), PDE10A (gene 10846) (UniProt Q9Y233)", "sequence (Q9Y233 whole entry, looked up)": "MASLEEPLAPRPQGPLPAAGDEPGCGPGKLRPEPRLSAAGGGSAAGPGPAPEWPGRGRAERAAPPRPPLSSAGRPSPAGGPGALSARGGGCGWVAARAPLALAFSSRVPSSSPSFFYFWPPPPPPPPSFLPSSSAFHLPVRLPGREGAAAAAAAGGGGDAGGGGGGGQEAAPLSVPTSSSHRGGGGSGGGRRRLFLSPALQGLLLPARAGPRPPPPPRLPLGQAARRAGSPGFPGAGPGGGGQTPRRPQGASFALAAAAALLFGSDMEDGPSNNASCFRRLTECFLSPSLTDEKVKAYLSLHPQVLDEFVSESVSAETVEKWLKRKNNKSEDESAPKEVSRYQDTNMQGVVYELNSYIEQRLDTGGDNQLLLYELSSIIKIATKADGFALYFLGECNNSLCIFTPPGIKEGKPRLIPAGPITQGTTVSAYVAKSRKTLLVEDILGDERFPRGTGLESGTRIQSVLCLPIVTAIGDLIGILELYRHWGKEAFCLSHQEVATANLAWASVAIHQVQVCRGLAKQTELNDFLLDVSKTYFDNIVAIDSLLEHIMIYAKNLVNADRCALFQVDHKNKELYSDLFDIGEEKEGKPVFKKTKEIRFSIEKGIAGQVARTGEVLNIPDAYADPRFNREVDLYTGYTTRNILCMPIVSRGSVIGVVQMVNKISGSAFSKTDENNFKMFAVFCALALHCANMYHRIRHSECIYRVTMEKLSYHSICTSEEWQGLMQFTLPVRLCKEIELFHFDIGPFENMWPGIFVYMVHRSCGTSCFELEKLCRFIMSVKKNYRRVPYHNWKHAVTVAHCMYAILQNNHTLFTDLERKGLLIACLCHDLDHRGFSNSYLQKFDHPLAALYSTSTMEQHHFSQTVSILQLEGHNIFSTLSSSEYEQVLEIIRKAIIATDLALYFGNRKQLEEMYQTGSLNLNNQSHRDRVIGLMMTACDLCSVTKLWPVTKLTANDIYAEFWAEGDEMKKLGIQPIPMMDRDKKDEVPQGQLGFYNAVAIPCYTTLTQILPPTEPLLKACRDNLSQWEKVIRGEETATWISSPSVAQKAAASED", "test": "NVS_ENZ_hPDE10: NovaScreen (NVS) Enzymatic Assay for human Phosphodiesterase 10 (PDE10) (AID 2283195)", "how_it_was_run": "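Fluorescence/mobility-shift readout of PDE10A enzyme activity, taken 1 h post-dosing. Primary screen in duplicate at 25 uM; actives (e.g. ≥30% inhibition) retested as singleton concentration-response, top concentration 50 uM.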"}, "[8]": {"molecular_target": "Tyrosine-protein phosphatase non-receptor type 12 (Homo sapiens) (UniProt Q05209)", "test": "NVS_ENZ_hPTPN12: NovaScreen (NVS) Enzymatic Assay for human Protein Tyrosine Phosphatase Non-receptor Type 12 (PTPN12) (AID 2283204)", "how_it_was_run": "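Single-concentration duplicates (25 uM) preceded singleton concentration-response up to 50 uM for chemicals passing threshold. Cell-free recombinant PTPN12 activity was read 1.33 h after dosing via fluorescence after mobility-shift separation; loss of signal versus DMSO.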"}, "[9]": {"molecular_target": "cAMP-dependent protein kinase catalytic subunit alpha (Homo sapiens) (UniProt P17612)", "test": "NVS_ENZ_hPKA: NovaScreen (NVS) Enzymatic Assay for human Protein Kinase A (PKA) (AID 2283192)", "how_it_was_run": "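Recombinant human PKA with specific fluorescent substrate, product separated by electrophoretic mobility shift, read 1 h after dosing. Primary screen at 25 uM in duplicate; actives then run in concentration-response up to 50 uM, activity relative to DMSO.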"}, "[10]": {"molecular_target": "human Protein Tyrosine Phosphatase Non-receptor Type 1 (PTPN1), PTPN1 (gene 5770) (UniProt P18031)", "sequence (P18031 whole entry, looked up)": "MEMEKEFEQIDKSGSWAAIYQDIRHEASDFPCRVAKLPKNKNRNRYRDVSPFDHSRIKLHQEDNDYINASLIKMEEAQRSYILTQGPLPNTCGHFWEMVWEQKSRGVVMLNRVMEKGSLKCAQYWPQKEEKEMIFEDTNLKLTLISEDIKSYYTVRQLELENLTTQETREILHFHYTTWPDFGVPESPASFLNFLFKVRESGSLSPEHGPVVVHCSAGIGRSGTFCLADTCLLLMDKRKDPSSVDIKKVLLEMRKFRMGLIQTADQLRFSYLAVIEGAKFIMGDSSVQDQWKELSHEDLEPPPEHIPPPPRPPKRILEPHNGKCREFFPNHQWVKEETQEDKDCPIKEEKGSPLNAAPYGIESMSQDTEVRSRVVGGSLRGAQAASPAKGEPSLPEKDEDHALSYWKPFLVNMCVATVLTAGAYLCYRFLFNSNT", "test": "NVS_ENZ_hPTPN1: NovaScreen (NVS) Enzymatic Assay for human Protein Tyrosine Phosphatase Non-receptor Type 1 (PTPN1) (AID 2283201)", "how_it_was_run": "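Cell-free fluorogenic-substrate activity assay on recombinant enzyme, read 1.33 h after dosing by fluorescence and electrophoretic mobility shift; loss of signal vs DMSO baseline. Primary screen in duplicate at 25 uM, hits then run in concentration-response up to 50 uM.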"}, "[11]": {"molecular_target": "Tyrosine-protein phosphatase non-receptor type 13 (Homo sapiens) (UniProt Q12923)", "test": "NVS_ENZ_hPTPN13: NovaScreen (NVS) Enzymatic Assay for human Protein Tyrosine Phosphatase Non-receptor Type 13 (PTPN13) (AID 2283205)", "how_it_was_run": "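Cell-free assay of recombinant human PTPN13 with a fluorescent substrate, product separated by electrophoretic mobility shift and read 0.5 h after dosing. Primary screen at 25 uM in duplicate, then concentration-response up to 50 uM. Loss of signal fitted against DMSO.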"}, "[12]": {"molecular_target": "Tyrosine-protein phosphatase non-receptor type 11 (Homo sapiens) (UniProt Q06124)", "sequence (Q06124 whole entry, looked up)": "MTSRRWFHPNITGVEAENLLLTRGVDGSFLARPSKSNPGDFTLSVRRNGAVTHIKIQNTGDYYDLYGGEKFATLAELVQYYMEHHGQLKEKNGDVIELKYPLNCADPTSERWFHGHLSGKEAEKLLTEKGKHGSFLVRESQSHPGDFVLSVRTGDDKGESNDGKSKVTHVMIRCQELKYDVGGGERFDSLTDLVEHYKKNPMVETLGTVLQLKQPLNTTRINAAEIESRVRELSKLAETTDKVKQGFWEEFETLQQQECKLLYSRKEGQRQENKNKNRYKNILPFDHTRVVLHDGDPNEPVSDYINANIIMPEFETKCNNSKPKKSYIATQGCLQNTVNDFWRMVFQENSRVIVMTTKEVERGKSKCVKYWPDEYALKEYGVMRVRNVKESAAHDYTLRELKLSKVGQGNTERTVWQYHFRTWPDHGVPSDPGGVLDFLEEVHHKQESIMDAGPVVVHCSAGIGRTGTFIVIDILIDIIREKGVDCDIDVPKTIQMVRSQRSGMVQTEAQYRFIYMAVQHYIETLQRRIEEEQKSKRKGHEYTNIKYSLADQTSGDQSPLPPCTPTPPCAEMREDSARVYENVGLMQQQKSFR", "test": "NVS_ENZ_hPTPN11: NovaScreen (NVS) Enzymatic Assay for human Protein Tyrosine Phosphatase Non-receptor Type 11 (PTPN11) (AID 2283202)", "how_it_was_run": "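Recombinant human PTPN11 activity on a fluorescent substrate, with substrate/product separated by electrophoretic mobility shift; read 0.5 h after dosing, loss of signal vs DMSO. Duplicate 25 uM screen, then concentration-response up to 50 uM.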"}},
  "note": "Inconclusive results are not listed. Calls of active or inactive are those of the source. Rule for the calls: active = hit-call score of the fitted dose curve at least 0.9, where 1 is the maximum; inconclusive = response in the unintended direction; inactive = score below 0.9.",
  "data": [
    {"smiles": "CC/C(=C\\C(=N/O)C(N)=O)C(C)[N+](=O)[O-]", "note": "(centres undefined)", "values": [
      {"measurement": "AC50", "setting": "[1]", "result": "40.1 µM (active)"}
    ]},
    {"smiles": "O=c1[nH]c2ccc(S(=O)CCN3CCC(Cc4ccc(F)cc4)CC3)cc2o1", "note": "(centres undefined)", "values": [
      {"measurement": "outcome", "setting": "[2]", "result": "inactive"}
    ]},
    {"smiles": "COCCOCCOCCOC", "values": [
      {"measurement": "outcome", "setting": "[3]", "result": "inactive"},
      {"measurement": "outcome", "setting": "[4]", "result": "inactive"}
    ]},
    {"smiles": "O=C1OC(=O)C2C3C=CC(C3)C12", "note": "(centres undefined)", "values": [
      {"measurement": "outcome", "setting": "[5]", "result": "inactive"}
    ]},
    {"smiles": "CC[C@H]1CC[C@H](NCc2cc3c(cc2OC)[C@H]2C[C@H]2C(=O)N3C)[C@H](c2ccccc2)N1", "values": [
      {"measurement": "outcome", "setting": "[6]", "result": "inactive"},
      {"measurement": "outcome", "setting": "[7]", "result": "inactive"}
    ]},
    {"smiles": "Cn1c(=O)c2c(ncn2C)n(C)c1=O", "values": [
      {"measurement": "AC50", "setting": "[6]", "result": "25 µM (active)"},
      {"measurement": "outcome", "setting": "[1]", "result": "inactive"},
      {"measurement": "AC50", "setting": "[7]", "result": "25 µM (active)"}
    ]},
    {"smiles": "Cn1c(=O)cc(Oc2ccc(F)cc2F)c2cnc(NCC(C)(C)O)nc21", "values": [
      {"measurement": "AC50", "setting": "[6]", "result": "0.914 µM (active)"},
      {"measurement": "AC50", "setting": "[1]", "result": "12.4 µM (active)"},
      {"measurement": "AC50", "setting": "[7]", "result": "8.25 µM (active)"}
    ]},
    {"smiles": "CCC(C)(C)C(=O)O[C@H]1C[C@@H](C)C=C2C=C[C@H](C)[C@H](CC[C@@H]3C[C@@H](O)CC(=O)O3)[C@H]21", "values": [
      {"measurement": "AC50", "setting": "[8]", "result": "33.5 µM (active)"}
    ]},
    {"smiles": "CN(C)c1ccc(N=NS(=O)(=O)O)cc1", "values": [
      {"measurement": "outcome", "setting": "[9]", "result": "inactive"},
      {"measurement": "outcome", "setting": "[1]", "result": "inactive"},
      {"measurement": "outcome", "setting": "[10]", "result": "inactive"},
      {"measurement": "AC50", "setting": "[8]", "result": "12.5 µM (active)"},
      {"measurement": "AC50", "setting": "[11]", "result": "16.4 µM (active)"},
      {"measurement": "outcome", "setting": "[5]", "result": "inactive"}
    ]},
    {"smiles": "COc1cccc(-c2ccc(/C=C\\CN3CCCCCC3)cc2Cl)c1", "values": [
      {"measurement": "outcome", "setting": "[6]", "result": "inactive"},
      {"measurement": "AC50", "setting": "[7]", "result": "22.6 µM (active)"}
    ]},
    {"smiles": "CN(C)c1ccc(Cc2ccc(N(C)C)cc2)cc1", "values": [
      {"measurement": "outcome", "setting": "[9]", "result": "inactive"},
      {"measurement": "outcome", "setting": "[5]", "result": "inactive"}
    ]},
    {"smiles": "CCOC(=O)c1ccc(C2CCC(NC[C@H](O)COc3ccc(O)c(NS(C)(=O)=O)c3)CC2)cc1", "note": "(some centres undefined)", "values": [
      {"measurement": "AC50", "setting": "[3]", "result": "12.7 µM (active)"}
    ]},
    {"smiles": "Cc1ccc(C)c(O)c1", "values": [
      {"measurement": "outcome", "setting": "[2]", "result": "inactive"}
    ]},
    {"smiles": "O=C(CCCCCCCCc1cccnc1)N1CCC(C=C(c2ccccc2)c2ccccc2)CC1", "values": [
      {"measurement": "outcome", "setting": "[12]", "result": "inactive"}
    ]},
    {"smiles": "CC(C)(O)c1coc(S(=O)(=O)NC(=O)Nc2c3c(cc4c2CCC4)CCC3)c1", "values": [
      {"measurement": "outcome", "setting": "[2]", "result": "inactive"}
    ]},
    {"smiles": "CC(C)=CCCC(C)CCO", "note": "(centres undefined)", "values": [
      {"measurement": "outcome", "setting": "[1]", "result": "inactive"}
    ]},
    {"smiles": "CCCCCCCCCCCCc1ccccc1", "values": [
      {"measurement": "outcome", "setting": "[10]", "result": "inactive"}
    ]},
    {"smiles": "CC(C)=CCC/C(C)=C/CO", "values": [
      {"measurement": "outcome", "setting": "[5]", "result": "inactive"}
    ]},
    {"smiles": "O=c1n(CC2CO2)c(=O)n(CC2CO2)c(=O)n1CC1CO1", "note": "(centres undefined)", "values": [
      {"measurement": "outcome", "setting": "[4]", "result": "inactive"},
      {"measurement": "outcome", "setting": "[5]", "result": "inactive"}
    ]},
    {"smiles": "CC1(C)C(=O)N(Br)C(=O)N1Br", "values": [
      {"measurement": "outcome", "setting": "[6]", "result": "inactive"}
    ]}
  ]
}
